Inconclusive results are not listed. Active and inactive are the calls of the source. Unless noted, calls follow the shape of the dose curve; as a rule, active = well fitted curve in the direction sought with a large enough effect in the repeat runs; inconclusive = weak or mixed curves; inactive = no such curve, though single readings can be large; an effect the other way counts as inactive or inconclusive.
Key:
[1] = qHTS assay for small molecules that induce genotoxicity in human embryonic kidney cells expressing luciferase-tagged ATAD5 (AID 651632); also: nearly all actives have a fitted effect of over 15% in size
Summary of the method: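 Luminescence read-out: after 16 hr compound exposure at 37C, ATAD5-luciferase HEK293T cells received Amplite, 30 min RT, then CCD imaging. A rise in signal marks genotoxic stress.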

[2] = qHTS assay for small molecule agonists of the p53 signaling pathway - cell viability (AID 651633; calls by dose curve;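 also: p53RE-bla HCT reporter cells with a stable beta-lactamase p53 reporter; series mostly up to about 83 µM; nearly all actives have a fitted effect of over 30% in size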)
Summary of the method: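 Viability counter-read: CellTiter-Glo luminescence (30 min, room temperature) in the same p53RE-bla plates. These plates had been exposed to compounds for 16 h at 37 C.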

[3] = qHTS assay for small molecules that induce genotoxicity in human embryonic kidney cells expressing luciferase-tagged ATAD5 - cell viability (AID 651634; calls by dose curve; also: nearly all actives have a fitted effect of over 25% in size)
Summary of the method: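 HEK293T ATAD5-luc cells, 2,000/well; compound 15.5 hr, 37C/5% CO2; CellTiter-Fluor 30 min, 37C; fluorescence read.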

[4] = qHTS assay for small molecule disruptors of the mitochondrial membrane potential - cell viability (AID 720634; calls by dose curve;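 also: human HepG2 liver cancer cells; series mostly up to about 83 µM; nearly all actives have a fitted effect of over 20% in size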)
Summary of the method: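 Luminescence from CellTiter-Glo (ATP content) gave viability in HepG2 cells, read in the same wells as the MMP dye assay after 1 hr compound exposure at 37 C.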

[5] = qHTS assay for small molecule disruptors of the mitochondrial membrane potential (AID 720635); also: potency is read from the fitted curve at half-maximal effect
Summary of the method: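 Mitochondrial membrane potential tracked with Mito-MPS dye, red aggregates (ex 540/em 590 nm) against green monomers (ex 490/em 535 nm). Compound treatment 1 hr at 37C, dye 30 min in HepG2.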

[6] = qHTS assay to test for compound auto fluorescence at 590 nm (red) in HepG2 cells (AID 720674)
Summary of the method: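 1 hr compound incubation on HepG2 cells, 37 C, 5% CO2; plate read ex 540 nm / em 590 nm; intensities reported as Rose Bengal sodium equivalents.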

[7] = qHTS assay to test for compound auto fluorescence at 590 nm (red) in HEK293 cells (AID 720679)
Summary of the method: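 Intensity at 540nm excitation and 590nm emission is reported as Rose Bengal sodium-equivalent autofluorescence. Measurements followed overnight exposure (37C, 5% CO2) of HEK293 cells, 2,000 per well, to 23 nL compound.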

[8] = qHTS assay to test for compound auto fluorescence at 535 nm (green) in HEK293 cells (AID 720680)
[9] = qHTS assay to test for compound auto fluorescence at 460 nm (blue) in HEK293 cell free culture (AID 720681)
Summary of the method: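 Blue fluorescence (Ex 405/Em 460 nm, triamterene-equivalent) was read immediately after pin transfer of compound or DMSO into medium (DMEM, 10% FBS) without cells.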

[10] = qHTS assay to test for compound auto fluorescence at 535 nm (green) in HEK293 cell free culture (AID 720682)
Summary of the method: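 Fluorescein serves as the green reference fluorophore; each compound's intrinsic emission at 535 nm (excitation 485 nm) is reported as an equivalent amount of that dye, measured in serum-containing DMEM without cells.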

[11] = qHTS assay to test for compound auto fluorescence at 590 nm (red) in HEK293 cell free culture (AID 720683)
Summary of the method: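 Red-channel autofluorescence of compounds in culture medium (DMEM, 10% FBS), no cells, measured at 540/590 nm. Rose Bengal sodium is the reference fluorophore for equivalence.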

[12] = qHTS assay to test for compound auto fluorescence at 590 nm (red) in HepG2 cell free culture (AID 720684)
Summary of the method: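 No cells present: MEM + 10% FBS only. Compound pinned in, red label read (540/590 nm). Activity = fluorescence equivalent to Rose Bengal sodium.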

[13] = qHTS assay to test for compound auto fluorescence at 535 nm (green) in HepG2 cell free culture (AID 720686)
[14] = qHTS assay to test for compound auto fluorescence at 460 nm (blue) in HepG2 cells (AID 720687)
Summary of the method: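 Blue-channel autofluorescence (Ex/Em 405/460 nm, triamterene-equivalent) was measured after 1 hr compound exposure at 37 C, 5% CO2. Cells were HepG2, plated overnight at 37 C in MEM plus 10% FBS.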

[15] = molecular target: Glucocorticoid receptor (Homo sapiens) (UniProt P04150); assay: qHTS assay to identify small molecule agonists of the glucocorticoid receptor (GR) signaling pathway (AID 720691; active = well fitted activation curve with a large enough effect in the signal ratio in the repeat runs, not every such curve was filed as active; the % refers to the signal ratio)
Summary of the method: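 HeLa GR-bla reporter line; cells pre-incubated 4 h, compound in DMSO 18 h at 37 C; LiveBLAzer B/G FRET substrate 2 h RT; fluorescence intensity read-out.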

[16] = molecular target: Glucocorticoid receptor (Homo sapiens) (UniProt P04150); assay: qHTS assay to identify small molecule antagonists of the glucocorticoid receptor (GR) signaling pathway (AID 720692; active = well fitted inhibition curve with a large enough effect in the signal ratio in the repeat runs, not every such curve was filed as active; the % refers to the signal ratio)
Summary of the method: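 Read-out: beta-lactamase FRET substrate fluorescence, 2 h at room temperature, in HeLa cells stably carrying a GRE-driven bla reporter. Compounds were co-incubated with 5 nM dexamethasone agonist (final) for 18 h at 37 C.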

[17] = qHTS assay to test for compound auto fluorescence at 535 nm (green) in HepG2 cells (AID 720675)
[18] = qHTS assay to test for compound auto fluorescence at 460 nm (blue) in HEK293 cells (AID 720678)
Summary of the method: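 HEK293, 2,000 cells/well, 10% dialyzed FBS; attach 4-5 hr 37C; pin compound or DMSO; o/n 37C/5% CO2; fluorescence 405/460 nm; triamterene-equivalent units.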

[19] = qHTS assay to test for compound auto fluorescence at 460 nm (blue) in HepG2 cell free culture (AID 720685)
Summary of the method: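 Cell-free plates of MEM plus 10% FBS received 23 nL compound or DMSO vehicle; blue-channel (405/460 nm) intensity scored against triamterene as reference fluorophore.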
% is scaled to controls: 0 for no effect and ±100 for the full control effect.

Sequence of Glucocorticoid receptor (Homo sapiens) (P04150 whole entry, looked up): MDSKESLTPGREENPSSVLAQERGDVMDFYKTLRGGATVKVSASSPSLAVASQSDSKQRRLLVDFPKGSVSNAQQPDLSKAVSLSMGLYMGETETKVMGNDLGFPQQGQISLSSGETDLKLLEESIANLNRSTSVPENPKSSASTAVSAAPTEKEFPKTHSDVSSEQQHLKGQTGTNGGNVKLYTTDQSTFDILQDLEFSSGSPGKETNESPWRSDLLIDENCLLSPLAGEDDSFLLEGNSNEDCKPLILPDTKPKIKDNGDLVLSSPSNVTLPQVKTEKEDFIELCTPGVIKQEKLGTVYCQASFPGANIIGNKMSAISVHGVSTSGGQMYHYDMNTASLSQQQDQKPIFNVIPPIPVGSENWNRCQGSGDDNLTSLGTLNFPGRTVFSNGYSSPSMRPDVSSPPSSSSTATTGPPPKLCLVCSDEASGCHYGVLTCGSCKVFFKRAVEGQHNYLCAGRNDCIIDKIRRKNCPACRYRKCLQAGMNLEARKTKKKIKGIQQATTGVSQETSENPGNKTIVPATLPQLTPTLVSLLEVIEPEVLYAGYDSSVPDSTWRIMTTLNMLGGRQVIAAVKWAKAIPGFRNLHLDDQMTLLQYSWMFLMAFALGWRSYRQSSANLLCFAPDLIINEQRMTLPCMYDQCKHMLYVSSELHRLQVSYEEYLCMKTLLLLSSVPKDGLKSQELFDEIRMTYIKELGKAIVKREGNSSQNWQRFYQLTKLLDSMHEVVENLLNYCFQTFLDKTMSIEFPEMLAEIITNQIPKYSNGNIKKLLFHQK

C[C@@H](O)[C@H]1C(=O)N2C(C(=O)O)=C(S[C@@H]3CN[C@H](CNS(N)(=O)=O)C3)[C@H](C)[C@H]12
inactive: Potency [1] | Potency [2] | Potency [3] | Potency [4] | Potency [5] | outcome [6] | outcome [7] | outcome [8] | Potency [9] | outcome [10] | outcome [11] | outcome [12] | outcome [13] | outcome [14] | Potency [15] | Potency [16]

CCCCCCCCC(=O)OCC(C)OC(=O)CCCCCCCC (stereo not given)
inactive: Potency [1] | Potency [2] | Potency [3] | Potency [4] | Potency [5] | outcome [6] | outcome [17] | Potency [18] | outcome [7] | outcome [8] | Potency [9] | outcome [10] | outcome [11] | outcome [12] | outcome [19] | outcome [13] | outcome [14] | Potency [15]

COC(=O)c1cc(Cl)ccc1[N+](=O)[O-]
inactive: Potency [1] | Potency [2] | Potency [3] | Potency [4] | Potency [5] | outcome [6] | outcome [17] | outcome [7] | outcome [8] | Potency [9] | outcome [10] | outcome [12] | outcome [19] | outcome [13] | outcome [14] | Potency [15] | Potency [16]

O=C(O)c1ccc(O)c(O)c1
inactive: Potency [1] | Potency [2] | Potency [3] | Potency [4] | outcome [6] | outcome [17] | Potency [18] | outcome [7] | outcome [8] | Potency [9] | outcome [10] | outcome [11] | outcome [12] | outcome [13] | outcome [14] | Potency [16]

C=CC(C)CCC=C(C)C (stereo not given)
inactive: Potency [1] | Potency [2] | Potency [3] | Potency [4] | outcome [6] | outcome [17] | Potency [18] | outcome [7] | outcome [8] | Potency [9] | outcome [10] | outcome [11] | outcome [12] | outcome [19] | outcome [13] | outcome [14] | Potency [16]

CCCN(C1CCN(C(=O)C2CCNCC2)CC1)[C@@H]1CCc2ccc(OC)cc2C1
inactive: Potency [1] | Potency [2] | Potency [3] | Potency [4] | outcome [6] | Potency [18] | outcome [7] | outcome [8] | Potency [9] | outcome [10] | outcome [12] | outcome [19] | outcome [13] | Potency [15] | Potency [16]

O=C(N[C@@H](Cc1ccccc1)[C@@H](O)C(=O)N1C[C@@H](O)[C@@H](O)C1)c1cc2cc(Cl)ccc2[nH]1
inactive: Potency [1] | Potency [2] | Potency [3] | Potency [4] | outcome [6] | outcome [17] | Potency [18] | outcome [7] | outcome [8] | Potency [9] | outcome [10] | outcome [12] | outcome [19] | outcome [13] | outcome [14]

CC(=O)c1ccc(Cl)c(Cl)c1Cl
inactive: Potency [1] | Potency [2] | Potency [3] | Potency [4] | outcome [6] | outcome [17] | Potency [18] | outcome [7] | outcome [8] | Potency [9] | outcome [10] | outcome [11] | outcome [12] | outcome [19] | outcome [13] | outcome [14] | Potency [15]

Oc1ccc(Oc2ccccc2)cc1
active: Potency [5] 20.6 µM
inactive: Potency [1] | Potency [2] | Potency [3] | Potency [4] | outcome [6] | Potency [18] | outcome [7] | outcome [8] | outcome [10] | outcome [11] | outcome [12] | outcome [19] | outcome [13] | outcome [14]

CC(C)(C(=O)O)c1ccc(C(O)CCCN2CCC(C(O)(c3ccccc3)c3ccccc3)CC2)cc1 (stereo not given)
inactive: Potency [1] | Potency [2] | Potency [3] | Potency [4] | Potency [5] | outcome [6] | outcome [17] | Potency [18] | outcome [7] | outcome [8] | outcome [10] | outcome [11] | outcome [12] | outcome [19] | outcome [13] | outcome [14] | Potency [15] | Potency [16]

CC(C(=O)O)c1ccc2c(c1)Cc1cccnc1O2 (stereo not given)
inactive: Potency [1] | Potency [2] | Potency [3] | Potency [4] | Potency [5] | outcome [6] | outcome [17] | outcome [7] | outcome [8] | outcome [10] | outcome [11] | outcome [12] | outcome [19] | outcome [13] | outcome [14] | Potency [15] | Potency [16]

CCOC(C)OCC
inactive: Potency [1] | Potency [2] | Potency [3] | Potency [4] | outcome [6] | outcome [17] | Potency [18] | outcome [7] | outcome [8] | Potency [9] | outcome [10] | outcome [11] | outcome [12] | outcome [19] | outcome [13] | Potency [16]

COC=O
inactive: activation [1] -1.31% [at 8.08 µM] | activity change, negative = cytotoxicity [2] 21.3% [at 8.08 µM] | activity, negative = cytotoxicity [3] 20.8% [at 8.08 µM] | activity change, negative = cytotoxicity [4] 7.15% [at 8.08 µM] | fluorescence, relative to Rose Bengal [6] 0.0697% [at 9.17 µM] | fluorescence, % of fluorescein control [17] 0.016% [at 9.17 µM] | fluorescence, % of triamterene [18] -0.185% [at 9.17 µM] | fluorescence, % of fluorescent control [7] 0.13% [at 9.17 µM] | fluorescence, % of fluorescein [8] -0.112% [at 9.17 µM] | fluorescence, % of fluorescent control [9] -0.168% [at 9.17 µM] | activity change [10] -0.0308% [at 9.17 µM] | fluorescence, % of fluorescent control [11] -0.0562% [at 9.17 µM] | fluorescence, % of Rose Bengal [12] -0.0589% [at 9.17 µM] | fluorescence, % of fluorescent control [19] -0.142% [at 9.17 µM] | fluorescence, % of fluorescein control [13] -0.0327% [at 9.17 µM] | fluorescence, % of fluorescent control [14] -0.259% [at 9.17 µM]

C1=COCCC1
inactive: Potency [1] | Potency [2] | Potency [3] | Potency [4] | outcome [6] | outcome [17] | Potency [18] | outcome [7] | outcome [8] | outcome [10] | outcome [11] | outcome [12] | outcome [19] | outcome [13] | outcome [14] | Potency [15] | Potency [16]

CCCc1ccc(OC)cc1
inactive: Potency [1] | Potency [2] | Potency [3] | Potency [4] | Potency [5] | outcome [6] | outcome [17] | Potency [18] | outcome [7] | outcome [8] | Potency [9] | outcome [10] | outcome [11] | outcome [12] | outcome [13] | outcome [14] | Potency [15] | Potency [16]

CCCCCCCCNC
inactive: Potency [1] | Potency [2] | Potency [3] | Potency [4] | Potency [5] | outcome [6] | outcome [17] | Potency [18] | outcome [7] | outcome [8] | Potency [9] | outcome [10] | outcome [11] | outcome [12] | outcome [19] | outcome [13] | Potency [16]

Source: PubChem BioAssay (Tox21)
